gsp antag: antagonists of gsp mutant (McCune-Albright syndrome); gsp-mutant cells, cAMP HTRF, 30 min; Potency, µM (titrated, usually from 76.9 µM), inactives show at the highest dose activity change, negative = inhibition, most hits filed as inhibitors; hit rate 0.4% among 340,000; calls by dose curve; cell line not stated here;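 further: intracellular cAMP measured with PDE inhibitor Ro 20-1724 present during compound exposure; potency means the concentration at half of the fitted maximal effect; on the % scale 0 is the no-effect control and ±100 the full control effect; nearly all actives have a fitted effect of over 65% in size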
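HTRF cAMP read-out (cAMP-d2 plus anti-cAMP antibody-K in lysis buffer, 30 min RT). Before lysis, cells are exposed to compounds with […] for 30 min at 37C in DPBS containing Ca/Mg, BSA and Tween 20.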
RXFP1 antag: antagonists of human relaxin receptor RXFP1. Q9HBX9. HEK293-RXFP1, relaxin-stimulated cAMP HTRF, 30 min; stronger effect = lower value. activity change, negative = inhibition, % at 57.5 µM. hit rate 0.59% among 350,000. AID 1259400;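 active means activity change of -60% or lower, but not beyond a set lower limit; inconclusive means change between -60% and -40%, or beyond the set limit; inactive means change above -40%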; further: on the % scale 0 is the no-effect control and ±100 the full control effect
TSHR antagonist: antagonists of human thyroid stimulating hormone receptor | hit rate 0.2% among 330,000 | TSHR-expressing cells, TSH-stimulated cAMP HTRF, 2 h; stronger effect = lower value | P16473 | activity change, negative = inhibition, % at 11.5 µM;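 active means activity change below a set negative limit, meaning inhibition stronger than a set level, cut at about -70% in these data; inconclusive means activity change between two set negative limits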; further: on the % scale 0 is the no-effect control and ±100 the full control effect
Target sequence (P16473 whole entry, looked up): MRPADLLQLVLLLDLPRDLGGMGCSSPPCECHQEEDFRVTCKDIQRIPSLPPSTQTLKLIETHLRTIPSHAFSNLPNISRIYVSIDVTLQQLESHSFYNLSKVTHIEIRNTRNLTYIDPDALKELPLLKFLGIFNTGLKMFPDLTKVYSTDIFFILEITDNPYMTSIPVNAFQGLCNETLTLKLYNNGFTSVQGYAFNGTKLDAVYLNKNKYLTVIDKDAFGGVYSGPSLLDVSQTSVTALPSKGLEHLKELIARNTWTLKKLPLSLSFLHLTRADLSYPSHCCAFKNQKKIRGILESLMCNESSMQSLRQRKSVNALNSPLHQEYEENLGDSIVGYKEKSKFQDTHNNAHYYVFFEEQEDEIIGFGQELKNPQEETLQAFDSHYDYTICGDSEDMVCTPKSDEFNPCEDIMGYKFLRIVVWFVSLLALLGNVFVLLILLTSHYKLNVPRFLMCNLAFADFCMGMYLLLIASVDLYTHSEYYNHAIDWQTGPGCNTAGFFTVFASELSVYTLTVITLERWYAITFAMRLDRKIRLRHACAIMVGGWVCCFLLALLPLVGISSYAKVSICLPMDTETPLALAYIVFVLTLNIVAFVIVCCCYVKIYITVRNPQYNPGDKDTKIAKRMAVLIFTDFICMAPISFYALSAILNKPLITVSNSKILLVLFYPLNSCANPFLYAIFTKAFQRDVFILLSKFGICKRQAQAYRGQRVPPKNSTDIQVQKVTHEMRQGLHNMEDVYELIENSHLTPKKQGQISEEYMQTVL
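Read-out is FRET at 665 nm (cryptate excitation 337 nm) from a cryptate-tagged anti-cAMP antibody, competed by cell cAMP against cAMP-d2. Compounds are tested on freshly harvested TSHR cells challenged with 4nM TSH (EC80) for 2 hours at 37 deg C.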
gsp ag: activates gsp, the McCune-Albright syndrome mutation; gsp mutant cells, cAMP HTRF, 30 min; Potency, µM (titrated, usually from 76.9 µM), for the others: at the top dose activation (cAMP increase), most hits filed as activators; hit rate 0.13% among 340,000; AID 624287; active means well fitted activation curve with a large enough effect; inconclusive means small, poorly fitted or top-dose-only effect, or another doubt; inactive means no such curve, though single readings can be large or run the other way; cell line not stated here;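 further: phosphodiesterase inhibitor Ro 20-1724 added with compounds to block cAMP breakdown; potency means the concentration at half of the fitted maximal effect; nearly all actives have a fitted effect of over 60% in size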
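Cells stably selected in G418 were plated at 2000/well, grown 16-24 hr, then given compounds in DMSO with the PDE inhibitor […] (300 uM solution added) for 30 min at 37C; cAMP was read by HTRF.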
RXFP1 ag: activates the human relaxin receptor RXFP1. Q9HBX9. HEK293T-RXFP1 cAMP TR-FRET, 30 min; response scale: percent of porcine relaxin response, buffer zero. Potency, µM (titrated, usually from 57.5 µM), for the others: at the top dose activation, usual class: activators. hit rate 0.3% among 370,000. AID 2676; active means well fitted activation curve with a large enough effect; inconclusive means small, poorly fitted or top-dose-only effect; further: potency means the concentration at half of the fitted maximal effect; on the % scale 0 is the no-effect control and ±100 the full control effect; nearly all actives have a fitted effect of over 60% in size
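Agonist response is measured as cAMP accumulation in an RXFP1-transfected HEK293T line under PDE4 inhibition. Values are scaled between buffer-only and 29 nM porcine relaxin, and EC50s come from standard Hill equation fits.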
Numbers without * were called inactive; u = inconclusive; x = no result shown; ! = not confirmed by another sample; [ ] = another dose, or the depositor's remark. An excerpt weighted towards active compounds, which were near 1% of everything screened.

SMILES	gsp antag	RXFP1 antag	TSHR antagonist	gsp ag	RXFP1 ag
COc1ccc(CCOC(=O)c2ccc(N)c([N+](=O)[O-])c2)cc1	-22%	-66*	-14	4%	-2%
Cc1ccc(N(Cc2cccs2)C(=O)Nc2cccc(Cl)c2)cc1	x	-14	x	x	-3%
Cc1c(C)c2c(c(C)c1O)CCC(C)(COc1ccc(CC3SC(=O)NC3=O)cc1)O2 (stereo not drawn)	x	-75*	x	x	x
CCOc1ccc(CNC(=O)c2oc3c(c2C)-c2nn(Cc4cccc(Cl)c4)cc2CC3)cc1	x	-78*	x	x	8%
S=c1[nH]c2nc(Cl)c(Cl)nc2[nH]1	x	3	x	13µM*	x
Cc1cccc(-n2c(-c3ccco3)n[nH]c2=S)c1	15%	9	8	6.3µM*	30%
O=C(O)c1cc(-c2ccncc2)nc2ccc(F)cc12	x	x	13	x	1%
CC(C)(C)c1csc(NNC(=O)c2ccc(Br)cc2)n1	-14%	-61*	-9	8%[15.4 µM]	1%
COc1ccc(NC(=O)c2c(-c3ccc(C)cc3)nnc3ccccc23)cc1Cl	x	-4	x	x	2%
COCCNC(=S)N1CCN(c2nc(-c3ccc(F)cc3)cs2)CC1	u	-2	2	6%	0%
Cc1ccc(-c2onc(C)c2C)cc1S(=O)(=O)N1CCN(c2ccccc2F)CC1	x	-3	x	x	-1%
COc1ccc(-c2cc(C(F)(F)F)nc(SCC(=O)N3CCCCC3)n2)cc1OC	x	x	x	x	8%
O=C(Nc1ccccc1C(=O)O)c1ccc(NC(=O)C2CCCCC2)cc1	32µM*	u	-23	7%[15.4 µM]	1%
COc1ccc(NC(=O)c2nnn(CC(=O)Nc3cccc(C)c3C)c2N)c(OC)c1	x	2	x	x	2%
CCOc1ccccc1-n1c(=S)sc2c(=O)n(-c3ccc(F)cc3)c(SCC(=O)O)nc21	-7%	-2	-71*	6%	3%
O=C1C(Cl)=C(NCCCO)C(=O)c2ccccc21	-24%	8	0	-25%	0%
CCOc1ccc(C(=O)OCc2cc(=O)n3nc(C4CC4)sc3n2)cc1	x	x	x	x	0%
Cc1ccc(N(CC(=O)Nc2ccc(Br)cc2)S(=O)(=O)c2cccs2)cc1	x	x	x	x	2%
COc1ccc2[nH]c3c(N4CCN(Cc5ccc6c(c5)OCO6)CC4)ncnc3c2c1	40µM*	-17	-10	11%	2%
N=C(N)SCc1cn(-c2ccccc2)nc1-c1ccc(Br)cc1	x	-79*	-8	0%[15.4 µM]	0%
COc1ccc(NC(=O)CSc2ccc3nnc(-c4ccccn4)n3n2)cc1OC	2%	3	12	u	0%
N#Cc1cc(C(=O)c2cc(F)ccc2O)cn(Cc2ccccc2)c1=O	-18%	-27	-12	9%[15.4 µM]	0%
CC(=O)N(Cc1cccnc1)c1nc2c(F)cc(F)cc2s1	x	-13	x	x	2%
CCc1nn(CCCC(=O)NCc2ccc(OC(C)C)cc2)c(=O)c2cc3occc3n12	8%	-7	-4	28%	6%
COc1cc(-c2nnc(SCC(=O)Nc3ccc(F)c(Cl)c3)o2)cc(OC)c1OC	x	-2	x	x	5%
OCCN1CCN(c2nc(-c3ccccc3)c3cc(Br)ccc3n2)CC1	6%	-70*	13	5%	8%
COc1ccc(C(=O)Nc2sc3c(c2C#N)CCN(C(C)=O)C3)cc1	15%	-3	-7	-6%	6%
Cc1cccc(CNC(=O)c2oc3c(c2C)-c2nn(Cc4ccccc4Cl)cc2CC3)c1	x	-66*	x	x	12%
CCc1ccc(CCOc2ccc(CC3SC(=O)NC3=O)cc2)nc1 (stereo not drawn)	-21%	u	x	x	x
CCOc1cc2[nH]c(=S)n(CCOC)c(=O)c2cc1OCC	9%	u	-2	4.5µM*	-1%
